Compound activity as filed in PubChem BioAssay.
This is a sample that favours compounds with a hit; in the whole collection about 1.7% have one here.
CHT block: inhibits the human high affinity choline transporter; AID 488975; B-score at 10 µM; actives 0.86% (n = 310,000); CHT-expressing cells, membrane potential dye, choline response; stronger effect = lower value; Q9GZV3;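 active = B-score over 3 SD under the library average, and starting fluorescence ratio not unusually high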;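 note: choline stimulus applied at its EC90 after an EC20 pre-addition; B-score computed on integrated fluorescence ratio after choline addition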
Target sequence (Q9GZV3 whole entry, looked up): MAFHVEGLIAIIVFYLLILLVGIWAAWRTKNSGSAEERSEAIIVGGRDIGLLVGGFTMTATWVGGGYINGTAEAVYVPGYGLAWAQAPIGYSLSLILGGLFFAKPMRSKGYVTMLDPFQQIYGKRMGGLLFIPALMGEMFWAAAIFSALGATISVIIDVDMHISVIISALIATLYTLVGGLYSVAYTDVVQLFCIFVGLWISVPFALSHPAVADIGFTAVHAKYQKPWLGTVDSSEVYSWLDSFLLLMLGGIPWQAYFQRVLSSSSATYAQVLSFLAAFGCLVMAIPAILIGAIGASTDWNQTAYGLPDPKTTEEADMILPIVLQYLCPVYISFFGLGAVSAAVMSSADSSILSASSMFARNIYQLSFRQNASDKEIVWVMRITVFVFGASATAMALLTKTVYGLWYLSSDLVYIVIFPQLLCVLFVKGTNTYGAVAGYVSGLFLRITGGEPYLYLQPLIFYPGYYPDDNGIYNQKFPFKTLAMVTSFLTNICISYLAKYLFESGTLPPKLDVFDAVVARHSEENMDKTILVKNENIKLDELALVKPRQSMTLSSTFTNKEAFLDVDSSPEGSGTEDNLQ
CHT PAM: allosterically activates the human high affinity choline transporter; B-score at 10 µM; actives 0.49% (n = 310,000); Q9GZV3; CHT-expressing cells, membrane potential dye, choline EC20; stronger effect = higher value; LV-AA mutant CHT in HEK293 cells;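 active = initial fluorescence not abnormally high and integrated response B-score, plate-corrected, over 3 SD above library mean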
TAG inh: inhibitors of triacylglycerol accumulation | H9c2 cells, Nile Red lipid (TAG) fluorescence; cells loaded with 200 µM oleic acid | inhibition, % at 12.5 µM | AID 651582 | actives 0.66% (n = 230,000);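 active = pattern-corrected inhibition of lipid staining of at least 50% with the nuclear-stain viability signal not falling by more than 50%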;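 note: 0% = DMSO wells and 100% = triacsin C control wells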
MIN6 prolif: inducers of beta-cell replication in MIN6 cells | MIN6 cells proliferation, ATPlite luminescence, 48 h; cells starved in 0.2% serum; 100% = growth in 10% serum | proliferation, % at 10 µM | actives 0.29% (n = 330,000) | AID 2380;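 active = compounds whose signal lies at least 3.5 SD above the mean of all wells on their plate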;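 note: 0% = DMSO-treated cells in low-serum medium and 100% = 10% serum control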
CHT block conf: human CHT inhibition, confirmatory screen | shares compounds with CHT block | CHT-expressing cells, choline membrane potential dye; LV-to-AA substituted CHT, HEK293 cells | CHT activity remaining % of control (stronger effect = lower value), % at 10 µM | actives 70% (n = 2,400) | AID 493221;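 active = choline transporter activity left, mean of duplicates at 10 µM, below buffer-only control mean minus 3 SD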;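 note: depolarization triggered by choline at its EC90 following an EC20 pre-addition; 0% = hemicholinium-3 full block and 100% = buffer-only control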
HEK293 MPD ctr: activity in parental HEK293 cells lacking CHT | shares compounds with CHT block | membrane potential dye, choline response; active = decrease or increase beyond buffer ±3SD | membrane potential ratio readout (active if shifted either direction beyond buffer ±3SD; no single direction) at 10 µM | actives 4% (n = 2,400) | AID 493222;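 note: parental cells lack the transporter so any hit is non-specific; ratio is peak minus trough fluorescence over baseline after EC90 choline challenge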
* hit, by the source's call; i = inactive; · = not tested or not shown.

SMILES	CHT block	CHT PAM	TAG inh	MIN6 prolif	CHT block conf	HEK293 MPD ctr
Nc1c(C(=O)NCCN2CCOCC2)c2nc3ccccc3nc2n1CCc1ccccc1F	-7.84*	i	·	-4.3	29.8%*	i
CCC(=O)OCC(=O)N=c1sccn1Cc1ccccc1Cl	i	i	0.6	3.9	·	·
CC(=O)NS(=O)(=O)c1ccc(NC(=S)NC(=O)Cc2ccccc2)cc1	-7.5*	i	-1.0	0.1	i	i
Cc1ccccc1OCCC(=O)OCC(=O)c1c(N)n(CC(C)C)c(=O)n(C)c1=O	-6.56*	i	-13.4	-4.1	58.4%*	i
CC1Cc2ccccc2N1C(=O)CCS(=O)(=O)c1ccc2c(c1)NC(=O)CS2 (centres undefined)	-4.99*	i	·	-3.9	i	i
CC(Oc1ccc(Cl)cc1Cl)C(=O)NC1=NN(c2ccccc2)C(=O)C1 (centres undefined)	-6.35*	i	2.4	-5.0	38.9%*	i
Nc1ccccc1C(=O)NC1CCCNC1=O (centres undefined)	-15.8*	i	8.1	1.2	i	i
CC1CCN(CC(=O)Nc2cccc(C(=O)Nc3cccc(C(F)(F)F)c3)c2)CC1	-6.38*	i	1.5	-4.6	44.1%*	i
Oc1ccc(/C=N/n2c(-c3ccccc3)n[nH]c2=S)cc1Br	-5.98*	i	5.9	-1.1	54.5%*	i
COc1ccc2ncc(S(=O)(=O)c3ccccc3)c(N3CCN(c4ccccc4)CC3)c2c1	i	i	·	0.0	·	·
O=S(=O)(c1ccc(Cl)cc1)N1CCCc2ccccc21	i	i	-22.2	-2.0	·	·
Cc1noc(C)c1COC(=O)c1ccc(F)c(S(=O)(=O)N2CCCCC2)c1	-4.96*	i	-14.2	-1.0	68.9%*	i
Cc1ccc(-c2csc(NC(=O)c3ccc(F)cc3)c2C(=O)O)cc1	-6.39*	i	·	-1.6	53.0%*	i
Cn1c(CNC(=O)c2ccco2)nnc1SCC(=O)N1CCN(c2ccccc2F)CC1	i	i	·	-1.0	·	·
O=C(/C=C/c1cn(-c2ccccc2)nc1-c1cccs1)NCCN1CCOCC1	-7.09*	i	11.7	-4.8	i	i
CCOC(=O)N1CCC(NC(=O)C2CCCN(Cc3nc(-c4cccc(Cl)c4)oc3C)C2)CC1 (centres undefined)	-6.39*	i	-11.6	-6.7	51.4%*	i
COc1ccc(-c2csc(C(C)(NC(C)=O)c3ccccc3)n2)cc1 (centres undefined)	·	·	-10.9	·	·	·
O=C(Nc1scc(-c2ccccc2)c1C(=O)O)c1ccccc1F	i	i	-0.5	-3.3	·	·
C=CCOC(=O)C1=C[C@@H](c2cn(C(C)=O)c3ccccc23)C[C@@H](OCCCCO)O1	-5.27*	i	-21.0	-1.1	i	i
c1ccc(-c2csc(NC3=NCCCCC3)n2)cc1	-7.06*	i	-10.0	-3.2	i	i
CCN(CC)C1CCN(C(=O)c2cc(COc3ccc(-n4cncn4)cc3)on2)C1 (centres undefined)	i	i	-2.5	-3.8	·	·
Cc1cc(Cl)c(S(=O)(=O)N2CCCC2)cc1OCC(=O)NC1CCCCC1	-5.16*	i	·	-4.0	57.3%*	i
CNc1nc(SC)nc2ccccc12	i	i	-16.2	-1.5	·	·
CS(=O)(=O)N(CC(=O)N1CCCC1)C1CCCCC1	·	·	2.5	·	·	·
Cc1nn(S(=O)(=O)c2ccccc2)c(C)c1S(=O)(=O)N1CCOCC1	i	i	·	-3.3	·	·
SMILES	CHT block	CHT PAM	TAG inh	MIN6 prolif	CHT block conf	HEK293 MPD ctr
Cc1ccc(-c2nc3ccccc3c(=O)n2NC(=S)N(C)C)cc1	i	i	·	-2.3	·	·
CC(C)Oc1ccc(/C=N/NC(=O)C(CSCc2ccccc2)NC(=O)c2ccc([N+](=O)[O-])cc2)cc1 (centres undefined)	-5.5*	i	53.8*	-0.4	i	i
COc1ccccc1CNC(=O)C(C)n1nc(C)n2c(cc3occc32)c1=O (centres undefined)	i	i	·	-0.8	·	·
COCCCNC(=O)c1cc(Sc2nnc(C)s2)nc2ccccc12	i	i	10.9	-1.8	·	·
N#C/C(=N\Nc1cccc(Cl)c1)C(=O)c1ccccc1	-5.23*	i	-16.4	-6.0	65.9%*	i
CC1CCCCN1CCCNC(=O)c1nn(C)c2c1CSc1ccccc1-2 (centres undefined)	-7.56*	i	·	0.0	8.6%*	i
CCOc1ccc(NC(=O)CN(C)C(=O)c2ccccc2OCCOc2ccccc2)cc1OCC	·	·	12.8	2.0	·	·
CC1CN(S(=O)(=O)c2cccc(C(=O)NCC(c3cccs3)N3CCOCC3)c2)CC(C)O1 (centres undefined)	·	·	4.8	·	·	·
COCC1CCN(C(=O)c2ccc(OC)c(OC3CCN(C(C)C)CC3)c2)CC1	i	i	4.4	1.8	·	·
Cc1cccc(N2CCN(C(=O)C3CCN(c4ncnc5c4nc4n5CCCCC4)CC3)CC2C)c1 (centres undefined)	-5.02*	i	·	-4.5	43.1%*	i
CC(C)NC(=O)COc1coc(CN2CCN(c3ccccc3)CC2)cc1=O	i	i	·	-1.8	·	·
CCc1c(C)c(C#N)c2nc3ccccc3n2c1NCCCN(C)C	·	·	10.4	·	·	·
COc1cccc(-c2cnc3c(NC(C)=O)cc(-c4ccc(S(C)(=O)=O)cc4)cn23)c1	·	·	9.4	·	·	·
Cc1cccc(OCCNC(=O)CCNS(=O)(=O)c2ccc3ccccc3c2)c1	·	·	-30.2	-0.6	·	·
CCC(Sc1nc2ccncc2[nH]1)C(=O)Nc1cc(Cl)ccc1C (centres undefined)	-5.86*	i	2.4	-2.1	i	i
COc1ccc(-n2cccc2/C=C2\C(=N)N3N=C(C(C)C)SC3=NC2=O)cc1	-6.12*	i	-7.2	1.1	i	i
Cn1c(-c2ccccc2)cnc1NCc1ccccc1	-7.19*	i	·	0.9	45.6%*	i
CC1(C)CC(=O)C=C(c2ccc(-c3ccccc3)cc2)C1=O	·	·	2.9	·	·	·
O=C(NC(=O)c1ccccc1)Nc1cccc(S(=O)(=O)N2CCCCC2)c1	i	i	·	-2.1	·	·
Cn1nc(C(=O)NC2CCCCC2)c2c1-c1ccccc1SC2	i	i	-8.5	3.3	·	·
CCN(CC)CCCN(C(=O)c1ccco1)c1nc(-c2ccc(Cl)cc2)cs1	-6.28*	i	·	-5.1	37.5%*	i
COCC(=O)N/N=C(\C)CC(=O)NCc1ccco1	i	i	-5.1	-3.0	·	·
COc1ccc(NS(=O)(=O)c2ccc(C)c(C(=O)NCCCn3ccnc3)c2)cc1	·	·	-4.4	·	·	·
